Inconclusive results are not listed. Entries that show only a call come without a potency. Unmarked numbers belong to inactive results. Activity calls are given as the source filed them. The call rests on the fitted dose curve; in most records, active means well fitted curve in the direction sought with a large enough effect in the repeat runs; inconclusive means weak or mixed curves; inactive means no such curve, though single readings can be large; an effect the other way counts as inactive or inconclusive.
Assays:
[1] = target: Cytochrome P450 2D6 (Homo sapiens) (UniProt P10635); assay: Cytochrome P450 Family 2 Subfamily D Member 6 (CYP2D6) small molecule antagonists: luciferase reporter qHTS assay (AID 1671196); further: nearly all actives have a fitted effect of over 50% in size; on activity change, negative = inhibition: series mostly up to about 120 µM
In short: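 Luminogenic proluciferin substrate, CYP2D6 enzyme; 10 min RT preincubation with compound, NADPH regeneration system added, 1 h RT. Stop/detection reagent, 20 min RT, luminescence read (RLU). Signal proportional to CYP activity.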

[2] = target: Cytochrome P450 2C19 (Homo sapiens) (UniProt P33261); assay: Cytochrome P450 Family 2 Subfamily C Member 19 (CYP2C19) small molecule antagonists: luciferase reporter qHTS assay (AID 1671197); further: nearly all actives have a fitted effect of over 65% in size; on activity change, negative = inhibition: series mostly up to about 120 µM
In short: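 Relative luminescence units recorded 20 min after the detection reagent stopped a 1 h, 37C CYP2C19 reaction on proluciferin substrate, which was started by NADPH regeneration following 10 min room-temperature compound preincubation; ketoconazole positive control.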

[3] = target: Voltage-gated inwardly rectifying potassium channel KCNH2 (Homo sapiens) (UniProt Q12809); assay: Human Ether-a-go-go-Related Gene (hERG) channel small molecule antagonists: fluorescence cell-based qHTS assay (AID 1671200); further: nearly all actives have a fitted effect of over 50% in size;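 on activity change, negative = inhibition: hERG-expressing U2OS cells given a thallium stimulus after FluxOR II dye loading; series mostly up to about 77 µM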
In short: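 Fluorescence at 540 nm emission (480 nm excitation) was recorded kinetically for 2 min at 1-second intervals once the thallium-containing stimulus reached cells previously loaded with FluxOR II dye.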

[4] = target: Cytochrome P450 3A4 (Homo sapiens) (UniProt P08684); assay: Cytochrome P450 Family 3 Subfamily A Member 4 (CYP3A4) small molecule antagonists: luciferase reporter qHTS assay (AID 1671201); further: nearly all actives have a fitted effect of over 50% in size; on activity change, negative = inhibition: series mostly up to about 120 µM
In short: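 qHTS, 1536-well. CYP3A4 + proluciferin substrate, cpd 10 min RT → NADPH regen 1 h RT → detection reagent 20 min → luminescence (RLU). Ketoconazole positive control.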

[5] = target: Cytochrome P450 1A2 (Homo sapiens) (UniProt P05177); assay: Cytochrome P450 Family 1 Subfamily A Member 2 (CYP1A2) small molecule antagonists: luciferase reporter qHTS assay (AID 1671199); further: nearly all actives have a fitted effect of over 50% in size; on activity change, negative = inhibition: series mostly up to about 120 µM
In short: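 Luminescence readout (relative luminescence units) after luciferin detection reagent, 20 min RT. Preceded by 1 h room-temperature CYP1A2 reaction with NADPH regeneration solution following 10 min compound preincubation with enzyme and proluciferin substrate. Furafylline positive control.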

[6] = target: Cytochrome P450 2C9 (Homo sapiens) (UniProt P11712); assay: Cytochrome P450 Family 2 Subfamily C Member 9 (CYP2C9) small molecule antagonists: luciferase reporter qHTS assay (AID 1671198); further: nearly all actives have a fitted effect of over 50% in size; on activity change, negative = inhibition: series mostly up to about 120 µM
In short: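 P450-Glo proluciferin substrate with CYP2C9 enzyme; 10 min RT preincubation, then NADPH regeneration 1 h at 37C; luciferin detection reagent 20 min RT, luminescence in relative luminescence units.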
Potency means the concentration at half of the fitted maximal effect.

Sequence of Cytochrome P450 1A2 (Homo sapiens) (P05177 whole entry, looked up): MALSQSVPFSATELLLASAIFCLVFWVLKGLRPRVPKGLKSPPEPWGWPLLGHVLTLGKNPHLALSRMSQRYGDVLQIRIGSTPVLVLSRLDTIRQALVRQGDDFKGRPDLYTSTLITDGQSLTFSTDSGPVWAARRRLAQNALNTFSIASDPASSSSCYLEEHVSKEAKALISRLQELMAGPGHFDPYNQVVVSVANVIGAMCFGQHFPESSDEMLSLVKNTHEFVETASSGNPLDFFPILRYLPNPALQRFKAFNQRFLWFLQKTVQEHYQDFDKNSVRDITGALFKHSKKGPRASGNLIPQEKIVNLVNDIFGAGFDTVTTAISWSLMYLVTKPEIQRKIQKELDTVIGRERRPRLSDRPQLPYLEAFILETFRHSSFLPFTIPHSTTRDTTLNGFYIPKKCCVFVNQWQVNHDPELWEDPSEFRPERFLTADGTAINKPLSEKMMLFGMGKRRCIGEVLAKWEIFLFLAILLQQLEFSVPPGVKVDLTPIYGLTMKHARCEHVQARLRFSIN
Sequence of Voltage-gated inwardly rectifying potassium channel KCNH2 (Homo sapiens) (Q12809 whole entry, looked up): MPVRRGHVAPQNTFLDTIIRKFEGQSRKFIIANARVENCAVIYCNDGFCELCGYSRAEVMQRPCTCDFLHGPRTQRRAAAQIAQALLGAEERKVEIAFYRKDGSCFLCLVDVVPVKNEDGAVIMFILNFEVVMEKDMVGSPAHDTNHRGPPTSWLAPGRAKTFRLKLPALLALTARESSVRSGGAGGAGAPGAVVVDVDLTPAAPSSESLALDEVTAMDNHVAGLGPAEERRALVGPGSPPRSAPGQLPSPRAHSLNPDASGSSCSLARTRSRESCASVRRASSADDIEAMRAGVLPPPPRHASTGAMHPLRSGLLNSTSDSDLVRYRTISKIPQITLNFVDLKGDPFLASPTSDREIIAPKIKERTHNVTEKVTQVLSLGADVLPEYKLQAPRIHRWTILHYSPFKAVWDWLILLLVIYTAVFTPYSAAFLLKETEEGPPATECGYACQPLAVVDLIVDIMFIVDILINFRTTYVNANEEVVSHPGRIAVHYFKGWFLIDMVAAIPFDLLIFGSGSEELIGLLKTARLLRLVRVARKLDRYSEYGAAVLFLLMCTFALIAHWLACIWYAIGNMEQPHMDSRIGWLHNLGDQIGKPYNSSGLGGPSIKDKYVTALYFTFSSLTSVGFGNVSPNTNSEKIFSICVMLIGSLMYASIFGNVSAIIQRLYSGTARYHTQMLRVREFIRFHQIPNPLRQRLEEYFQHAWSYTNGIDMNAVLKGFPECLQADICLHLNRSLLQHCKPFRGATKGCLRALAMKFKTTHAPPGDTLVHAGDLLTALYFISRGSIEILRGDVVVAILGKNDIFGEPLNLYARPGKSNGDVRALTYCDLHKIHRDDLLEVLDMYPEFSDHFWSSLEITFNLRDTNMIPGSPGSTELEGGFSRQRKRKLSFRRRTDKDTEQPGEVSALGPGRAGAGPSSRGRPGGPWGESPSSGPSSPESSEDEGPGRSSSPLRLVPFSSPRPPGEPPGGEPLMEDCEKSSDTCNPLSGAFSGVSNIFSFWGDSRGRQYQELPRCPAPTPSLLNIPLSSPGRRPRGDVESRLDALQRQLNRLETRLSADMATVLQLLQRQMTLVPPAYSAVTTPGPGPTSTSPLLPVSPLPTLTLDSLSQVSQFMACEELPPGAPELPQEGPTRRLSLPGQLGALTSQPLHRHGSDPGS
Sequence of Cytochrome P450 3A4 (Homo sapiens) (P08684 whole entry, looked up): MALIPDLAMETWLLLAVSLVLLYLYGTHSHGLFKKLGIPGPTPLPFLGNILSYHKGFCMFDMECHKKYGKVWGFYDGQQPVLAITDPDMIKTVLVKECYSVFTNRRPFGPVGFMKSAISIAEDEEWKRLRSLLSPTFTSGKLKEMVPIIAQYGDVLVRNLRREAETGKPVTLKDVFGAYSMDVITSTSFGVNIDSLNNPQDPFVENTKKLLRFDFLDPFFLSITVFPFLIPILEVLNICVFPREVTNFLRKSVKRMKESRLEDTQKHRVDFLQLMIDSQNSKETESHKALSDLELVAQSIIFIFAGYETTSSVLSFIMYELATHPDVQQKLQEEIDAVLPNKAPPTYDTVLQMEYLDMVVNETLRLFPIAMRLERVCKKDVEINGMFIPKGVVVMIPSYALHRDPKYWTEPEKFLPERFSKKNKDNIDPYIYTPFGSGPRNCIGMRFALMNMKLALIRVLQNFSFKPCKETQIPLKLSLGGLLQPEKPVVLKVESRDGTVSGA
Sequence of Cytochrome P450 2D6 (Homo sapiens) (P10635 whole entry, looked up): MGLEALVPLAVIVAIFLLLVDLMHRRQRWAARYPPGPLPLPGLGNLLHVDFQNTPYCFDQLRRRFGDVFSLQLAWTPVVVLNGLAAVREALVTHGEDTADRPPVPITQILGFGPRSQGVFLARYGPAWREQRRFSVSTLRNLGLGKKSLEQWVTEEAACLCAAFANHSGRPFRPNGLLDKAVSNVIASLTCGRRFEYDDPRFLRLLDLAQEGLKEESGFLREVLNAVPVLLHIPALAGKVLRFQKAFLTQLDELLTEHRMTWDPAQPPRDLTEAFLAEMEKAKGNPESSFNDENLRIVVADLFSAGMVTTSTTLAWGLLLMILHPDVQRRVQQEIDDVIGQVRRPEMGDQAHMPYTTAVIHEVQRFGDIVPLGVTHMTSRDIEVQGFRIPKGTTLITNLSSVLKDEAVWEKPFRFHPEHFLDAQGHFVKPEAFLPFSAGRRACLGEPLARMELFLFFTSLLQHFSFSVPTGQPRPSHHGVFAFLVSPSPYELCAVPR
Sequence of Cytochrome P450 2C9 (Homo sapiens) (P11712 whole entry, looked up): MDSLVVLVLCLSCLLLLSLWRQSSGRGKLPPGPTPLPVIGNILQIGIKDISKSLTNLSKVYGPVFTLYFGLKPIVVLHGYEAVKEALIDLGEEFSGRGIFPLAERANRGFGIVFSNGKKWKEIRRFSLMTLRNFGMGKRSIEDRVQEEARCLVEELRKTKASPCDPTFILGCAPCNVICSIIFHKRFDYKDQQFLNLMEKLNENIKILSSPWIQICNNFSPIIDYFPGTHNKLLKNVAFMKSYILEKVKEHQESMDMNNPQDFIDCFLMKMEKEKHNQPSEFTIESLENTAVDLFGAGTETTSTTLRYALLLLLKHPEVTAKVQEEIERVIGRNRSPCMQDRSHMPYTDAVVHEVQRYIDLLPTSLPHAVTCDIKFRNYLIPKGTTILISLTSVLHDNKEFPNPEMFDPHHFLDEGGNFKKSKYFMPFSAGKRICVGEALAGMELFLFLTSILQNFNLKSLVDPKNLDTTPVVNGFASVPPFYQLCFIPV
Sequence of Cytochrome P450 2C19 (Homo sapiens) (P33261 whole entry, looked up): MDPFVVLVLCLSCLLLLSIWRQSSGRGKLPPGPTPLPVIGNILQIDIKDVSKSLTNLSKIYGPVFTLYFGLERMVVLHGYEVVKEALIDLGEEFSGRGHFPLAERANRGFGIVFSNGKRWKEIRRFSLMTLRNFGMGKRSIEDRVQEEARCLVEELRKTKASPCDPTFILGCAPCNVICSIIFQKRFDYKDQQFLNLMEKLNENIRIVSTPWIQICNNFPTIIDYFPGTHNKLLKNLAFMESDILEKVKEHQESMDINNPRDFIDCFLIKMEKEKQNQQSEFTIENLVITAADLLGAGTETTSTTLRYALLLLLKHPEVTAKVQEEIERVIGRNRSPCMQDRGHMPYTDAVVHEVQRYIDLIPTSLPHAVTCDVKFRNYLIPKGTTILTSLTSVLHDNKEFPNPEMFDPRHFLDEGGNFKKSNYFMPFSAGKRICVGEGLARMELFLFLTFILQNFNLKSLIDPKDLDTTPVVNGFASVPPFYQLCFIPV

For `CC(CN)CC(C)(C)CCN` (centres undefined), the Potency [1] was 11.5 µM (active), the Potency [2] was 36.5 µM (active) and the Potency [3] was “inactive”. For the same molecule, the Potency [4] was 5.16 µM (active).

With `CCNC(=O)C1CC(C)CCC1C(C)C` (centres undefined) the Potency [1] was “inactive”, the Potency [2] was 17.8 µM (active) and the Potency [5] was “inactive”. The Potency [3] was “inactive” and the Potency [4] was 17.8 µM (active).

For `CC(C)C(=O)OCCc1ccccc1`, the Potency [1] was “inactive”, the Potency [2] was “inactive” and the Potency [5] was “inactive”. The Potency [3] was “inactive” and the Potency [4] was “inactive”.

`O=C(O)Cc1cn(-c2ccccc2)nc1-c1ccc(Cl)cc1` was tested, and the Potency [1] was “inactive”, the Potency [6] was 5.49 µM (active) and the Potency [5] was “inactive”. For the same molecule, the Potency [3] was “inactive” and the Potency [4] was “inactive”.

In the case of `Brc1ccc(-c2ccccc2)cc1`, the Potency [1] was “inactive”, the Potency [2] was “inactive” and the Potency [5] was 6.31 µM (active). For the same molecule, the Potency [3] was “inactive” and the Potency [4] was “inactive”.

In the case of `COCCc1ccc(OCC2CO2)cc1` (centres undefined), the Potency [1] was “inactive”, the Potency [2] was “inactive” and the Potency [5] was “inactive”. The Potency [3] was “inactive” and the Potency [4] was “inactive”.

`CCCCOC(=O)c1ccccc1` was tested, and the Potency [1] was “inactive”, the Potency [6] was “inactive” and the Potency [5] was “inactive”. The Potency [3] was “inactive” and the Potency [4] was “inactive”.

`COc1ccc(-c2cc(=O)c3c(O)cc(O[C@@H]4O[C@H](CO[C@@H]5O[C@@H](C)[C@H](O)[C@@H](O)[C@H]5O)[C@@H](O)[C@H](O)[C@H]4O)cc3o2)cc1O` was tested, and the Potency [1] was “inactive”, the Potency [2] was “inactive” and the Potency [3] was “inactive”. For the same molecule, the Potency [4] was “inactive”.

With `CCCC/C=C\CCCCCCCCCC=O` the Potency [1] was “inactive”, the Potency [6] was “inactive” and the Potency [5] was “inactive”. The Potency [3] was “inactive” and the Potency [4] was “inactive”.

With `COc1cc(NS(=O)(=O)c2ccc(N)cc2)nc(OC)n1` the Potency [1] was “inactive”, the Potency [2] was “inactive” and the Potency [5] was “inactive”. The Potency [3] was “inactive” and the Potency [4] was “inactive”.

With `Nc1ccc(S(=O)(=O)Nc2ccc(Cl)nn2)cc1` the Potency [1] was “inactive”, the Potency [2] was “inactive” and the Potency [3] was “inactive”. The Potency [4] was “inactive”.

`CCCN1C[C@H](CSC)C[C@@H]2c3cccc4[nH]cc(c34)C[C@H]21` was tested, and the Potency [1] was 0.155 µM (active), the Potency [6] was “inactive” and the Potency [5] was “inactive”. The Potency [3] was 7.56 µM (active).

With `OCCN(CCO)c1cccc(Cl)c1` the Potency [1] was “inactive”, the Potency [2] was 31.7 µM (active) and the Potency [3] was “inactive”. For the same molecule, the Potency [4] was “inactive”.

With `C[C@@H]1O[C@@H](O[C@@H]2[C@@H](O)[C@H](OCCc3ccc(O)c(O)c3)O[C@H](CO[C@@H]3O[C@H](CO)[C@@H](O)[C@H](O)[C@H]3O)[C@H]2OC(=O)/C=C/c2ccc(O)c(O)c2)[C@H](O)[C@H](O)[C@H]1O` the Potency [1] was “inactive”, the Potency [2] was “inactive” and the Potency [5] was “inactive”. For the same molecule, the Potency [3] was “inactive” and the Potency [4] was “inactive”.

For `CC(C(=O)O)c1ccc2c(c1)CC(=O)c1ccccc1S2` (centres undefined), the Potency [1] was “inactive”, the Potency [2] was “inactive” and the Potency [3] was “inactive”. The Potency [4] was “inactive”.

With `Cc1c(I)c(=O)n(-c2ccccc2)n1C` the Potency [1] was “inactive”, the Potency [2] was “inactive” and the Potency [5] was “inactive”. For the same molecule, the Potency [3] was “inactive” and the Potency [4] was “inactive”.

With `CCC(CC)CO` the Potency [1] was “inactive”, the Potency [6] was “inactive” and the Potency [5] was “inactive”. For the same molecule, the Potency [3] was “inactive” and the Potency [4] was “inactive”.

With `FC(F)(F)c1ccccc1-n1ccnc1` the Potency [1] was 2.19 µM (active), the Potency [2] was 5.49 µM (active) and the Potency [5] was 5.49 µM (active). The Potency [3] was “inactive”.

For `CCCCCCCC/C=C\CCCCCCCC(=O)OCCCC`, the activity change, negative = inhibition [1] was -8.07% [at 23.6 µM], the activity change, negative = inhibition [2] was -24.4% [at 23.6 µM] and the Potency [5] was “inactive”. The activity change, negative = inhibition [3] was -0.621% [at 15.8 µM] and the activity change, negative = inhibition [4] was -4.05% [at 23.6 µM].

In the case of `CC(CC=O)CCCC(C)(C)O` (centres undefined), the Potency [1] was 39.7 µM (active), the Potency [2] was 79.2 µM (active) and the Potency [5] was “inactive”. For the same molecule, the Potency [3] was “inactive” and the Potency [4] was “inactive”.

With `CC1COc2ccccc2N1` (centres undefined) the Potency [1] was “inactive”, the Potency [2] was 44.8 µM (active) and the Potency [3] was “inactive”. The Potency [4] was “inactive”.

With `CN1C(C)(C)CCCC1(C)C` the Potency [1] was 2.45 µM (active), the Potency [2] was “inactive” and the Potency [5] was “inactive”. For the same molecule, the Potency [3] was “inactive” and the Potency [4] was “inactive”.

For `CC(=O)Nc1ccc(S(=O)(=O)Cl)cc1`, the Potency [1] was “inactive”, the Potency [6] was “inactive” and the Potency [5] was “inactive”. For the same molecule, the Potency [3] was “inactive” and the Potency [4] was “inactive”.

In the case of `Nc1ccc([N+](=O)[O-])c(N)c1`, the Potency [1] was 7.76 µM (active), the Potency [2] was 30.9 µM (active) and the Potency [3] was “inactive”. The Potency [4] was “inactive”.

For `CCOC(=O)c1ncn2c1CN(C)C(=O)c1cc(F)ccc1-2`, the Potency [1] was “inactive”, the Potency [2] was “inactive” and the Potency [5] was “inactive”. The Potency [3] was “inactive” and the Potency [4] was “inactive”.

For `O=C(OCC(COC(=O)c1cccnc1)(COC(=O)c1cccnc1)COC(=O)c1cccnc1)c1cccnc1`, the Potency [1] was “inactive”, the Potency [2] was “inactive” and the Potency [3] was “inactive”.

For `CC(COC(C)(C)C)OCCCO` (centres undefined), the Potency [1] was 63.3 µM (active), the Potency [6] was “inactive” and the Potency [5] was “inactive”. For the same molecule, the Potency [3] was “inactive” and the Potency [4] was “inactive”.

— PubChem BioAssay (Tox21)
